From PubChem
The list is not random: actives were taken first. Their share in the collection is about 9.9%.
JMJD2E inh: inhibitors of human JMJD2E histone demethylase. AID 2147. B2RXH2. 1.6% of 230,000 active. JMJD2E catalytic domain, FDH-coupled NADH fluorescence (FDH is formaldehyde dehydrogenase). Potency, µM (doses to about 57.1 µM), for the others: at the top dose activity change, negative = inhibition, usual class: inhibitors;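 also: 0% = wells with enzyme and -100% = buffer wells without enzyme; nearly all actives have a fitted effect of over 50% in size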
ALDH1A1 inh: ALDH1A1 (human) enzyme inhibition. Potency, µM (top dose mostly 75.3 µM), without a hit: top-dose activity, negative = inhibition, usual class: inhibitors. 7.3% of 220,000 active. Purified ALDH1A1, NADH fluorescence, propionaldehyde substrate;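 also: plate controls were no enzyme wells and a reference inhibitor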
Target sequence (P00352 whole entry, looked up): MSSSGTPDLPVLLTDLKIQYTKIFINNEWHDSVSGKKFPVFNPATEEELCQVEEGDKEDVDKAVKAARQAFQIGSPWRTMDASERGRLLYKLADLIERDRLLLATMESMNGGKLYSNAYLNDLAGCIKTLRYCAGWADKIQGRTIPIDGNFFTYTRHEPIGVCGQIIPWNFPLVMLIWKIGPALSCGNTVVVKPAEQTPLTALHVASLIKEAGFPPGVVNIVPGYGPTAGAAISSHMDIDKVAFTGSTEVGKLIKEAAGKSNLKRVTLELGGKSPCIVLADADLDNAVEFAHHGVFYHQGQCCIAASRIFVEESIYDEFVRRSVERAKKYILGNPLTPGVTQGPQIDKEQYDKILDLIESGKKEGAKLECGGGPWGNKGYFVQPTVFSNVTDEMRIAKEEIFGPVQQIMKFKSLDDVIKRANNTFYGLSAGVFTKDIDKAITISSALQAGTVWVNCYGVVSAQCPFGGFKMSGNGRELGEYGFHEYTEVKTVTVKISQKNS
Tau FP inhib: blocks human tau fibril formation measured by polarization. P10636. K18 P301L tau heparin fibrillization, Alexa594 FP, 6 h. Potency, µM (top dose mostly 57.7 µM), for the others: top-dose activity, negative = inhibition, hits mostly inhibitors. 0.39% of 280,000 active; active = well fitted curve in the direction sought with a large enough effect; inconclusive = small, poorly fitted or top-dose-only effect, or another doubt; inactive = no such curve, though single readings can be large; an effect the other way counts as inactive or inconclusive; also: nearly all actives have a fitted effect of over 55% in size
Target sequence (P10636 561-689 P618L limits assumed): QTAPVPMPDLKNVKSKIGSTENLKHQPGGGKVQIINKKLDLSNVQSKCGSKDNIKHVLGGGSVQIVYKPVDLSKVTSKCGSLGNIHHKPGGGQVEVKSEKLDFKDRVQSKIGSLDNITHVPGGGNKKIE
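Read-out: fluorescence polarization of Alexa 594-labeled tau (0.24 uM), 555 nm excitation, 632 nm emission. Mixtures held 15 uM unlabeled K18 P301L, compound and 20 uM heparin, pH 7 acetate buffer, incubated 6 hr at 37 C.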
Tau fluor cs: counter-screen for tau fibril formation inhibitors; Potency, µM (series often up to 57.7 µM), for inactives: at the highest dose activity change, negative = decrease; tau K18 P301L Alexa594 fluorescence, heparin fibrillization; 0.93% of 280,000 active; AID 1463; active = well fitted curve in the direction sought with a large enough effect; inconclusive = small, poorly fitted or top-dose-only effect, or another doubt; inactive = no such curve, though single readings can be large; an effect the other way counts as inactive or inconclusive; also: nearly all actives have a fitted effect of over 55% in size
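Human K18 P301L tau (15 uM unlabeled plus 0.24 uM Alexa 594-labeled, final) in 100 mM sodium acetate pH 7 was mixed with compound and 20 uM heparin and incubated 6 hr at 37 C.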
HPGD block: inhibitors of human 15-hydroxyprostaglandin dehydrogenase (HPGD). P15428. purified HPGD, NADH fluorescence kinetic, PGE2 substrate. Potency, µM, for the others: at the top dose activity change, negative = inhibition, actives largely listed as inhibitors. 4.3% of 150,000 active. AID 894
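NADH formation kinetics: reaction with 30 uM PGE2 and 1 mM NAD+ (final), 20 nM enzyme, Tris-HCl pH 8 with Tween 20, after 15 min compound preincubation at room temperature. Fluorescence change, last versus first of five reads.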
Tau fibril ThT: blocks human tau fibril formation measured by thioflavin T. recombinant tau K18 P301L (four-repeat tau fragment), heparin-induced fibrillization, ThT fluorescence. Potency, µM (titrated, usually from 57.4 µM), for inactives: top-dose activity, negative = inhibition, hits mostly inhibitors. 2.1% of 270,000 active; active = well fitted curve in the direction sought with a large enough effect; inconclusive = small, poorly fitted or top-dose-only effect, or another doubt; inactive = no such curve, though single readings can be large; an effect the other way counts as inactive or inconclusive; also: nearly all actives have a fitted effect of over 55% in size
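Aggregation was driven by heparin (20 uM final) acting on recombinant tau […] bearing P301L in 100 mM sodium acetate pH 7; fibrils were detected with Thioflavin T.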
* = called active by the depositor; ? = inconclusive; / = not tested or not shown; [ ] = remark or other dose. Unless noted, calls follow the shape of the dose curve; as a rule, active = well fitted inhibition curve with a large enough effect (not every such curve was filed as active); inconclusive = small, poorly fitted or top-dose-only effect, or another doubt; inactive = no such curve, though single readings can be large or run the other way. Unless noted, % is scaled to controls: 0 for no effect and ±100 for the full control effect; potency is read from the fitted curve at half-maximal effect.

SMILES	JMJD2E inh	ALDH1A1 inh	Tau FP inhib	Tau fluor cs	HPGD block	Tau fibril ThT
Cc1nn(CC(=O)Nc2ccc(C(=O)N3CCCC3)cc2)c(=O)c2ccccc12	8.6%	-14.6%	-2.1%	2.7%	14.1µM*	-4.3%
COc1cccc(NC(=O)CN2CCN(c3ccccc3F)CC2)c1	-5.3%	10µM*	0.9%	-6.7%	-5.6%	-12.3%
OCCNCCOc1ccccc1-c1ccccc1	-27.4%	-12.1%	2.1%	-2.8%	3.0%	-0.3%
Cc1cccc(Nc2nnc(-n3nc(C)cc3C)c3ccccc23)c1	/	/	-10.3%	-28.9%	/	-19.9%
CC(=O)/C=C1/C(=O)Nc2ccccc21	1.0%	3.16µM*	-9.7%	-4.0%	/	?
CCC(=O)N1CCc2cc(CNC(=O)Cc3ccc(OC)c(OC)c3)ccc21	/	/	1.3%	5.5%	/	-0.8%
O=C(c1ccco1)N1CCC2(CC1)CN(c1ccc(-c3ccccc3)cc1)C2	/	-8.4%	/	/	-10.4%	/
COc1cccc(NC(=O)CSc2nnc(Cc3cccs3)n2-c2ccc(C)cc2)c1	-6.8%	2.99µM*	-6.0%	?	-14.6%	-17.4%
CC1=NOC(=O)/C1=C\c1ccc(-c2cccc(Cl)c2)o1	10.5%	?	3.0%	?	3.16µM*	15.8µM*
COc1cccc(/C=C2\CCc3ccccc3C2=O)c1	1.6%	9.8%	-11.5%	-21.2%	/	?
Cc1ccc(S(=O)(=O)CCc2ccccn2)cc1	3.8%	7.2%	-4.5%	0.9%	-14.6%	-6.8%
COCC(=O)N1CCc2nc(-c3ccc(OC)cc3C)c3c(c2C1)CO[C@@H](c1ccccc1)C3	1.7%[11.4 µM]	4.0%[13.5 µM]	-2.8%[11.6 µM]	1.9%[11.6 µM]	-9.9%	7.4%[11.5 µM]
CCCCN(C)C(=O)c1coc(=O)c2ccccc12	1.0%	-2.8%	-7.3%	-4.3%	22.4µM*	1.0%
Cc1cc(C(=O)NC(=S)Nc2ccccc2N2CCOCC2)ccc1[N+](=O)[O-]	-1.1%	10µM*	6.7%	?	-18.8%	-14.5%
CC(=O)Nc1ccc(S(=O)(=O)Oc2ccc(C(=S)N3CCC(O)CC3)cc2)cc1	-3.4%	3.6%	-9.1%	-4.4%	31.6µM*	1.8%
NS(=O)(=O)c1ccc(CNS(=O)(=O)c2ccc(Cl)nc2)cc1	3.6%	22.4µM*	4.6%	2.7%	/	4.3%
Cc1cc(C(=O)NCc2cccnc2)no1	-1.5%	4.9%	-5.6%	6.4%	-8.5%	1.4%
CCOc1cc(C=C(C#N)C#N)ccc1Oc1ccc([N+](=O)[O-])cn1	?	3.16µM*	?	-13.1%	/	?
CCOC(=O)C1CCCN(CC(=O)N2CCCc3c2c(=O)oc2ccc(OCc4ccccc4)cc32)C1 (stereo not given)	/	/	7.9%	-19.8%	/	?
COc1ccc(-n2c(=O)cnc3cnc(Nc4ccccc4)nc32)cc1	/	?	/	/	-4.0%	/
COc1cccc(Nc2nc(N)c([N+](=O)[O-])c(NCc3ccccc3)n2)c1	-1.5%	/	?	15.8µM*[quencher]	/	?
O=C(CSc1nnnn1Cc1ccccc1)Nc1ccccc1	-3.4%	/	-2.4%	-0.3%	/	6.3%
CC(=O)C1=C(c2ccc(Cl)c(Cl)c2)N(C(C)=O)n2cnnc2S1	/	/	?	?	/	4.47µM*
Cc1ccccc1-c1nc(CN2CCC(C(=O)NCc3ccccc3Cl)CC2)c(C)o1	/	/	-2.1%	-15.5%	/	-10.4%
COc1ccc(CNC(=O)COC(=O)C2CCC(C(C)(C)C)CC2)cc1 (stereo not given)	1.1%	?	-8.3%	-14.6%	-23.7%	-11.4%
SMILES	JMJD2E inh	ALDH1A1 inh	Tau FP inhib	Tau fluor cs	HPGD block	Tau fibril ThT
N#CC1=C(S)N(c2ccccc2)C(c2ccc(-c3ccc(Cl)c(Cl)c3)o2)NC1=O (stereo not given)	25.1µM*	/	25.1µM*	-21.3%	/	15.8µM*
CCOC(=O)C1(CC2CC2)CCN(C(=O)c2ocnc2C)CC1	3.2%	0.9%	-0.9%	-4.5%	/	-4.0%
CN(CC(=O)NCc1ccccc1)S(=O)(=O)c1ccc2[nH]c3c(c2c1)CCCC3	/	/	?	?	/	-5.2%
COc1ccc(N2C(=O)C(Cl)=C(Nc3ccccc3OC)C2=O)cc1	-3.6%	-1.8%	?	?	-26.3%	?
CC(=O)OC[C@@H]1O[C@H](CCO/N=C(\C)CCC(=O)OC[C@@H]2O[C@H](C#Cc3ccccc3)C=C[C@@H]2Oc2ccc(C)cc2)C=C[C@@H]1OC(C)=O	/	17.7%[13.5 µM]	2.3%[11.6 µM]	-6.8%[11.6 µM]	/	-6.6%[11.5 µM]
CCCC(=O)NC(c1cccs1)c1cc(Cl)c2cccnc2c1O (stereo not given)	?	?	4.3%	10.8%	/	8.8%
O=C(NCC1CCCO1)c1sc2ccccc2c1Cl (stereo not given)	-3.8%	?	6.6%	-3.8%	8.91µM*	-1.2%
Cc1sc(NC(=O)c2ccco2)c(C(c2cccnc2)N2CCN(C)CC2)c1C (stereo not given)	1.7%	-4.6%	-0.8%	-1.1%	-2.2%	-7.4%
COCCN1C(=O)/C(=C/c2cc3c(cc2Br)OCO3)NC1=S	-9.8%	0.199µM*	3.3%	?	/	?
CCOc1cc(C(N)=O)cc(Br)c1OCc1ccccc1	1.4%	7.6%	-14.5%	-17.0%	/	-2.3%
O=C(CSc1ccc(Cl)cc1)N1CCN(c2ncc(C(F)(F)F)cc2Cl)CC1	-2.7%	7.7%	9.3%	-16.8%	-12.8%	-27.9%
Cc1cc(NC(=O)c2ccc3c(c2)N(Cc2cccc(Cl)c2)C(=O)c2ccccc2S3(=O)=O)ccc1Br	/	/	?	-15.0%	/	5.6%
C=CCc1cccc(/C=N/NC(=O)CCCNc2ccc(C)cc2)c1O	?	-6.2%	11.3%	11.2µM*[quencher]	-12.3%	?
C/C(=N\Nc1ccc(C(=O)O)cc1)c1ccc(Br)cc1	-5.8%	5.6%	?	-22.1%	/	?
CCOC(=O)c1cc(C)sc1/N=C/C1C(=O)CC(C)(C)CC1=O	10.6%	12.6µM*	-2.0%	-6.7%	-1.7%	-8.0%
CCN(CC)c1ccc2c(c1)CCCN2	?	25.1µM*	?	?	-9.6%	25.1µM*
COC(=O)C=P(c1ccccc1)(c1ccccc1)c1ccccc1	4.2%	13.2%	1.8%	1.4%	-8.5%	-0.7%
CCCOc1ccc(C(=O)Nc2cc3c(cc2N2CCCCC2)n(C)c(=O)n3C)cc1	/	/	1.0%	-13.8%	/	?
O=C1CCCC2=C1C(c1ccc(Br)cc1)c1c([nH]c(=S)[nH]c1=O)N2 (stereo not given)	?	?	2.5%	-15.9%	7.08µM*	-17.5%
Cc1cc(=O)n2nc(N3CCC(C(=O)NCCCOC(C)C)CC3)sc2n1	/	/	1.3%	3.3%	/	?
O=C(NC(C(=O)N/N=C/c1ccccn1)c1n[nH]c(=O)c2ccccc12)c1ccccc1 (stereo not given)	-10.0%	/	-6.0%	-6.2%	/	-8.6%
